# Compound activity as filed in PubChem BioAssay.
# Cl transport mod: modulates chloride dependent transport by human KCC2; Q9H2X9; B-score of Tl+ flux slope (higher = more flux/activation; lower = inhibition) at 10 µM; KCC2 cells, thallium flux FluoZin-2 fluorescence; hit rate 2.2% among 190,000;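 active = thallium flux slope and its plate-corrected score both differing from the plate sample mean at a set confidence after two filtering rounds, in either direction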;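 also: slope of fluorescence scaled to starting intensity during 10 to 20 s after thallium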
# Target sequence (Q9H2X9 whole entry, looked up): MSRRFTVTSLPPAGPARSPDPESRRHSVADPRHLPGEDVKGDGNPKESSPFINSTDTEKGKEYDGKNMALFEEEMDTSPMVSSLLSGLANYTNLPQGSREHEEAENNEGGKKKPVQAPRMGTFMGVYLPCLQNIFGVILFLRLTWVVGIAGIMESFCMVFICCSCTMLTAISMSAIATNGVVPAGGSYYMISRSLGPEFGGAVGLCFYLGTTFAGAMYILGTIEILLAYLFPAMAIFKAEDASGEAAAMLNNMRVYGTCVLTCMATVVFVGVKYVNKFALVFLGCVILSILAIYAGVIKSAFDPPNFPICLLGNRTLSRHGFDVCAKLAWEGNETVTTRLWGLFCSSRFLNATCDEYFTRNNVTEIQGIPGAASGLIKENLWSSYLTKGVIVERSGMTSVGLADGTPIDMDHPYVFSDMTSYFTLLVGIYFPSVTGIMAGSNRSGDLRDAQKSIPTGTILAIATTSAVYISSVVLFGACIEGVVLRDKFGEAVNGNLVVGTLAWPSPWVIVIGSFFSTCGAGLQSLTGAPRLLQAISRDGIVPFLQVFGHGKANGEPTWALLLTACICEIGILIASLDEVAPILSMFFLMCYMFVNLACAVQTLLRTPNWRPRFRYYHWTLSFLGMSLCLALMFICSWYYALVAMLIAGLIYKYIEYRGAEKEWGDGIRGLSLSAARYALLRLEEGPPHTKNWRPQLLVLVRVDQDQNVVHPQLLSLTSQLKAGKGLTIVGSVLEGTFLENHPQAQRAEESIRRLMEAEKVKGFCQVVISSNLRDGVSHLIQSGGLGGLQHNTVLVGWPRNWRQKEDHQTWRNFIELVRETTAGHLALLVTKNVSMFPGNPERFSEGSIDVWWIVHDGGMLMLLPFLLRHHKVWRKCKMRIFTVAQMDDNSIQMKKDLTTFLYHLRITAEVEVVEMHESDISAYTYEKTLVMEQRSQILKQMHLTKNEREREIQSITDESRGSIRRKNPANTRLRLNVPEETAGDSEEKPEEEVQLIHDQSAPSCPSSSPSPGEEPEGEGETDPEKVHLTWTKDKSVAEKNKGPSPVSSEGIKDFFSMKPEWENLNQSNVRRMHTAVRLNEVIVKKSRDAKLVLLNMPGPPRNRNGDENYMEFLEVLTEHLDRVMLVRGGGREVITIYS
# HSV replic up: increases HSV replication in cells | HSV replication augmentation in cells, fold increase | maximum fold increase | hit rate 0.005% among 220,000 | AID 1956; in the data active = maximum fold increase above about 1.5; inconclusive = no clear call, values can overlap the other calls; tested in PC3 cells
# Arbovirus anti: antivirals against arbovirus infection. arbovirus infection cell-based antiviral screen. inhibition, % at 10 µM. hit rate 0.37% among 200,000. AID 1251; in the data active = inhibition above about 30%
# Measles CPE: protection of cells from measles virus; protection (pct of control), % at 4 µM; hit rate 1.5% among 140,000; Measles virus-infected cells, CPE protection, absorbance; in the data active = protection mostly above about 24%, no sharp cut-off; inactive = mostly below about 26%
# ROMK mod: modulators of human ROMK potassium channel; P48048; Tet-inducible ROMK, thallium flux fluorescence; actives lie on both sides; B-score at 10 µM; hit rate 2% among 130,000;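 active = signal ratio slope over the read window, or its plate-corrected B-score, at least 3 SD from the plate mean, either direction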;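 also: B-score of the F/F0 ratio slope over 7 to 12 s after thallium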
# KCC2 sec1: confirmation of human KCC2 transport modulators | normalised thallium flux (F/F0 slope) at 10 µM | hit rate 15% among 3,700 | shares compounds with Cl transport mod | HEK293-KCC2, thallium flux, FluoZin2 fluorescence; hits give high values;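 active = thallium flux slope above the same plate's solvent-only control mean plus 3 SD; inconclusive = the two replicate wells disagree; inactive = no significant difference from solvent-only control wells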
# KCC2 bumet counter: thallium flux persisting under bumetanide in KCC2 cells, counter-screen secondary assay | shares compounds with Cl transport mod | normalized thallium flux at 10 µM | hit rate 49% among 3,700 | AID 1714 | HEK293-KCC2 + bumetanide/ouabain, thallium flux FluoZin2; hits give high values;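 active = thallium entry rate above the same plate's blocked-transporter control wells by more than 3 SD; inconclusive = the two repeat wells disagree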;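 also: raw slope of fluorescence over initial fluorescence between 10 and 20 s after thallium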
# KCC2 sec2: KCC2 (human) modulation, second secondary assay; shares compounds with Cl transport mod; HEK293-KCC2, thallium flux FluoZin2 fluorescence; actives lie on both sides; F/F0 rise rate, 10–20 s post-thallium; normalized thallium flux at 10 µM; hit rate 23% among 3,700; AID 1715;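 active = thallium flux slope more than 3 SD above or below the plate's solvent-only control mean, mostly below; inconclusive = the two repeat wells disagreed; inactive = no significant shift from solvent-only controls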;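 also: raw slope with 0.1% DMSO as baseline and bumetanide as block control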
# HEK293 Tl flux: parental HEK flux effect, counter-screen; hit rate 46% among 3,700; HEK293 parental cells, thallium flux FluoZin2, ouabain; baseline-ratio fluorescence slope, 10–20 s after thallium; shares compounds with Cl transport mod; thallium flux rate (normalised fluorescence) at 10 µM;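 active = thallium flux rate significantly above the same plate's solvent-only control wells, beyond their mean plus 3 SD; inconclusive = the two replicate wells gave conflicting results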
# KCC2 ouabain: confirmation of human KCC2 modulators with ouabain; shares compounds with Cl transport mod; HEK293-KCC2, thallium flux FluoZin2 fluorescence; bidirectional: low = inhibitor, high = activator; raw Tl+ flux slope (below DMSO = inhibition, above = activation) at 10 µM; hit rate 48% among 3,700; AID 1717;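 active = thallium flux slope beyond 3 SD from same-plate DMSO control mean in most replicates, usually higher, sometimes lower; inconclusive = repeat tests gave conflicting results; inactive = no significant difference from controls in most replicates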;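 also: slope of initial-normalized fluorescence between seconds 10 and 20 after thallium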
# HEK counter2: acts in parental HEK cells, second KCC2 counter-screen; shares compounds with Cl transport mod; HEK293 parental, thallium flux FluoZin-2 fluorescence slope; thallium flux slope at 10 µM; hit rate 33% among 3,700; AID 1718;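 active = thallium flux slope above the same plate's solvent-control mean plus 3 SD in both duplicate wells; inconclusive = duplicate wells that disagreed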;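 also: run without ouabain in cells lacking the KCC2 cotransporter; slope of fluorescence scaled to its starting value between 10 and 20 s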
# Starred values were filed as active, the others as inactive; i = inactive; ? = inconclusive; nt = no result given; ! = not confirmed by another sample. The list is not random: actives were taken first. Their share in the collection is about 4%.
SMILES,Cl transport mod,HSV replic up,Arbovirus anti,Measles CPE,ROMK mod,KCC2 sec1,KCC2 bumet counter,KCC2 sec2,HEK293 Tl flux,KCC2 ouabain,HEK counter2
O=C(NNC(=O)c1cc2ccccc2o1)c1ccc(Cl)cc1,8.7*,i,nt,nt,nt,0.01,0.024*,0.033,0.011*,?,0.012*
N#Cc1ccccc1Oc1ccccc1C=O,-1.1,i,-6,nt,2.7,nt,nt,nt,nt,nt,nt
CCCCNC(=S)N/N=C/c1cc(C)ccc1C,4.3*,i,-4,29,0.5,?,0.0091*,0.035,0.012*,?,0.014*
CCOC(=O)c1sc(/S(C)=N\S(=O)(=O)c2cccc(Cl)c2)c2c1CCC=C2 (stereo unspecified),-1.4,i,nt,nt,0.22,nt,nt,nt,nt,nt,nt
CCN(CC(=O)Nc1cccc(C(C)=O)c1)S(=O)(=O)c1ccccc1,-1.6,i,-1,nt,0.44,nt,nt,nt,nt,nt,nt
CN(NS(=O)(=O)c1ccc(Br)cc1)c1nc(C(F)(F)F)nc2ccccc12,-3.8*,nt,-8,nt,nt,0.0066,0.0059,0.029,0.0061,0.018*,0.0098
O=C(O)c1ccc(C[n+]2c(-c3ccccc3)csc2Nc2ccccc2)cc1,-3.6*,i,13,27,-0.27,0.0088,?,0.031,0.0073,0.016*,0.01
CCOc1ccc(CN(CCC#N)C(=S)NC(=O)c2ccccc2)cc1,30*,i,-16,10,1.8,0.046*,0.12*,0.044*,0.073*,0.093*,0.03*
O=C1CCC(C(=O)N2CCCC(C(=O)c3ccc4c5c(cccc35)CC4)C2)=NN1 (stereo unspecified),-0.14,i,-17,nt,0.006,nt,nt,nt,nt,nt,nt
COc1ccc(N2C(=S)N=C(Nc3ccccc3)C23CCCCC3)cc1,23*,nt,4,nt,nt,?,0.026*,0.033,0.014*,0.029*,0.012*
Cc1ccc(N=Cc2c(C)[nH]n(-c3ccccc3)c2=O)nc1,13*,i,nt,nt,nt,0.011,0.02*,0.032,0.024*,0.026*,0.012
CCc1ccc(NC(=O)c2c(Cl)nc(C)c(Cl)c2C)cc1,-4.2*,i,-9,4,0.28,0.0054,0.0053,0.025*,?,0.016*,0.012
CCCCN(C)S(=O)(=O)c1ccc(C(=O)N(CCN(C)C)c2nc3ccc(C)cc3s2)cc1,-0.65,i,-2,nt,-0.11,nt,nt,nt,nt,nt,nt
O=C(Nc1ccc(S(=O)(=O)NCc2ccccc2)cc1)c1ccccc1[N+](=O)[O-],-6.6*,i,-4,33,nt,0.0058,0.0052,0.025*,0.0081,?,0.011
CCOC(=O)C1(CCCc2ccccc2)CCN(Cc2cn(CC)nc2C)CC1,nt,i,-3,nt,-2.1,nt,nt,nt,nt,nt,nt
C=C(C)CNC(=S)N/N=C(\C)c1cccc(NC(C)=O)c1,0.22,i,-1,nt,nt,nt,nt,nt,nt,nt,nt
Cc1cc2nnc(SCC(=O)Nc3cc(S(=O)(=O)N4CCOCC4)ccc3Cl)n2c2ccccc12,-4.7*,i,6,22,nt,0.0057,?,0.024*,0.0057*,0.013*,0.0082*
COc1cc(OC)cc(C(=O)N2CCCc3ccccc32)c1,-0.9,i,6,4,nt,nt,nt,nt,nt,nt,nt
CCC(Sc1nc(C)cc(=O)[nH]1)C(=O)Nc1sc2c(c1C#N)CCCC2 (stereo unspecified),nt,i,15,6,-0.6,0.0061,0.0045,0.026*,0.0065,0.017,0.0098
C=CCNC(=S)N/N=C(\C)c1cccc(OC)c1,4.9*,i,-6,5,-0.68,0.013*,0.043*,0.032,0.015*,0.026,0.012*
CC(=O)c1ccc(Nc2nc(=O)c3cccnc3s2)cc1,nt,nt,-11,3,0.025,nt,nt,nt,nt,nt,nt
O=C(NCc1cccc(C(F)(F)F)c1)C1CC(c2ccccc2C(F)(F)F)=NO1 (stereo unspecified),0.23,i,nt,nt,nt,nt,nt,nt,nt,nt,nt
O=C(O)CCCN1C(=O)/C(=C/c2ccncc2)SC1=S,-2.2,i,nt,nt,-2.1,nt,nt,nt,nt,nt,nt
CCOC(=O)C1=C(N)OC2=C(C(=O)CCC2)C1c1sccc1C (stereo unspecified),-6.4*,i,4,1,-0.069,0.0059,0.0045,?,0.0062*,0.017,0.0088*
CCC1CCCCN1C(=S)NC(=O)c1ccc(F)c(S(=O)(=O)N2CCOCC2)c1 (stereo unspecified),3.2*,i,17,nt,nt,?,0.019*,0.029,0.01*,0.029*,?
SMILES,Cl transport mod,HSV replic up,Arbovirus anti,Measles CPE,ROMK mod,KCC2 sec1,KCC2 bumet counter,KCC2 sec2,HEK293 Tl flux,KCC2 ouabain,HEK counter2
CCOc1cccc2sc(NC(=O)c3ccc(Br)s3)nc12,32*,i,8,5,nt,?,0.056*,0.049*,0.034*,0.038*,0.032*
CCC(CC)NC(=O)COC(=O)c1ccc(NS(=O)(=O)c2ccc3c(c2)OCCO3)cc1,2.7*,nt,2,7,0.93,0.0088,0.0074,0.03,0.0069,0.02,0.01*
Cc1cccc(OCc2n[nH]c(=S)n2C2CCCCC2)c1,-0.06,i,-23,9,-0.059,nt,nt,nt,nt,nt,nt
CC(=O)Nc1ccc(C(=O)N/N=C/c2cc(Br)cc(Br)c2O)cc1,0.46,i,-9,nt,1.3,nt,nt,nt,nt,nt,nt
S=C(NCc1ccccc1Cl)Nc1ccccc1Cl,6.1*,i,4,nt,-2.1,0.0089,0.012*,0.029,0.0075,?,0.0086
Cc1cc(-c2nc3ncccc3o2)ccc1NC(=S)NC(=O)c1ccco1,10*,i,1,nt,0.43,0.013*,0.04*,0.036,0.035*,0.035*,0.016*
COc1ccc(-n2c(SCC(=O)N3CCN(c4ccccc4)CC3)nc3c(c2=O)SCC3)cc1,-7.3*,i,9,3,nt,0.0056,0.0039,0.024*,?,0.012*,0.01
CCCSC(=O)N(CC)CC(=O)Nc1c(CC)cccc1CC,-1.2,i,-3,9,-0.29,nt,nt,nt,nt,nt,nt
C=CCS/C(N)=N\N=C\c1c(O)ccc2ccccc12,0.62,i,nt,nt,nt,nt,nt,nt,nt,nt,nt
COC(=O)C1=C(Nc2ccccc2NS(=O)(=O)c2ccc(C(F)(F)F)cc2Cl)CSC1,5.5*,i,nt,nt,-0.76,0.0074,0.011*,0.029,0.012*,?,0.012*
